From publication PMC12820563, “FoxP3 forms a head-to-head dimer in vivo and stabilizes its multimerization on adjacent microsatellites” come the findings set out here.

Over roughly 16,000 sequences, “rpm ratio (pull-down/input)” has its median near 0.94; the highest 2% begin near 1.7. This is one part of a sample in which the highest values are shown more often than they occur.

This assay addresses T1, MBP-FoxP1dN (Mus musculus, UniProt P58462 326-579).
T1 sequence: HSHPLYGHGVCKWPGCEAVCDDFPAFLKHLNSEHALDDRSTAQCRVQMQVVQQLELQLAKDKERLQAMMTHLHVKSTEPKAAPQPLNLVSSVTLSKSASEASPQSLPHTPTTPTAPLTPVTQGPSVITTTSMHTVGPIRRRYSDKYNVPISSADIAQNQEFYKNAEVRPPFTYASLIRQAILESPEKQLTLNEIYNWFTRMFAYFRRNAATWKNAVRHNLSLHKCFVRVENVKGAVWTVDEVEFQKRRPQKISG
Briefly: PD-seq (MBP pull-down with sequencing); 20 mM Tris-HCl pH 7.5, 100 mM NaCl, 1.5 mM MgCl2, 0.4 uM protein, 0.1 uM dsDNA library, 30 min, room temperature, amylose pull-down; high values mean tight binding. To be noted: protein: recombinant; tags: His6-MBP; chain copies: 2; dsDNA, one strand shown. Put shortly: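 Binding is the reads-per-million enrichment of pull-down relative to input, pooled across replicates. For this, 0.4 µM His6-MBP-tagged mouse FoxP3 or FoxP1 fragment lacking the N-terminus, made in E. coli, was incubated with 0.1 µM Klenow-filled double-stranded degenerate DNA library for 30 min at room temperature in Tris pH 7.5 buffer with NaCl and MgCl2. Complexes bound to amylose resin were washed three times before proteinase K released the DNA for PCR barcoding and Illumina sequencing.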
In the case of “GATGATTGTTCTCCCAGCTGATGAATTGCATCTATCGAGTAAACAAATTTTCCTAATCTTTCTGTTCAAGCGCCATCTAC”, the binding signal was 1.75 RPM ratio (pull-down/input).

With “GATGATTGTTCTCCCAGCTGATGAATTTGCTCCCTCGAGTAAACAAATTTTCCTAATCTTTCTGTTCAAGCGCCATCTAC”, the binding signal was 0.995 RPM ratio (pull-down/input). Consider “GATGATTGTTCTCCCAGCTGATGAATTCTCGCGCTCGAGTAAACAAATTTTCCTAATCTTTCTGTTCAAGCGCCATCTAC”, for which the binding signal is 0.835 RPM ratio (pull-down/input). As to “GATGATTGTTCTCCCAGCTGATGAATTCAGGGCTTCGAGTAAACAAATTTTCCTAATCTTTCTGTTCAAGCGCCATCTAC”, the binding signal is 0.881 RPM ratio (pull-down/input). On to “GATGATTGTTCTCCCAGCTGATGAATTTTGATTGTCGAGTAAACAAATTTTCCTAATCTTTCTGTTCAAGCGCCATCTAC”, for which the binding signal is 1.67 RPM ratio (pull-down/input). Regarding “GATGATTGTTCTCCCAGCTGATGAATTAGCGCACTCGAGTAAACAAATTTTCCTAATCTTTCTGTTCAAGCGCCATCTAC”, the binding signal was 0.88 RPM ratio (pull-down/input). In the case of “GATGATTGTTCTCCCAGCTGATGAATTGATGTTGTCGAGTAAACAAATTTTCCTAATCTTTCTGTTCAAGCGCCATCTAC”, the binding signal was 2.52 RPM ratio (pull-down/input). As for “GATGATTGTTCTCCCAGCTGATGAATTGTTGCTTTCGAGTAAACAAATTTTCCTAATCTTTCTGTTCAAGCGCCATCTAC”, the binding signal was 2.12 RPM ratio (pull-down/input). Consider “GATGATTGTTCTCCCAGCTGATGAATTTCTATAATCGAGTAAACAAATTTTCCTAATCTTTCTGTTCAAGCGCCATCTAC”, for which the binding signal was 1.1 RPM ratio (pull-down/input). In the case of “GATGATTGTTCTCCCAGCTGATGAATTGTTTAGGTCGAGTAAACAAATTTTCCTAATCTTTCTGTTCAAGCGCCATCTAC”, the binding signal is 1.93 RPM ratio (pull-down/input). For the sequence “GATGATTGTTCTCCCAGCTGATGAATTTTGATTATCGAGTAAACAAATTTTCCTAATCTTTCTGTTCAAGCGCCATCTAC”, the binding signal was 1.79 RPM ratio (pull-down/input). Next, “GATGATTGTTCTCCCAGCTGATGAATTTTGGTTATCGAGTAAACAAATTTTCCTAATCTTTCTGTTCAAGCGCCATCTAC”: 1.17 RPM ratio (pull-down/input). The figure for “GATGATTGTTCTCCCAGCTGATGAATTTCACCATTCGAGTAAACAAATTTTCCTAATCTTTCTGTTCAAGCGCCATCTAC” is 0.883 RPM ratio (pull-down/input). The figure for “GATGATTGTTCTCCCAGCTGATGAATTATTGCTATCGAGTAAACAAATTTTCCTAATCTTTCTGTTCAAGCGCCATCTAC” is 1.3 RPM ratio (pull-down/input); for “GATGATTGTTCTCCCAGCTGATGAATTCATCTTATCGAGTAAACAAATTTTCCTAATCTTTCTGTTCAAGCGCCATCTAC” it is 0.961 RPM ratio (pull-down/input); for “GATGATTGTTCTCCCAGCTGATGAATTTGGTATGTCGAGTAAACAAATTTTCCTAATCTTTCTGTTCAAGCGCCATCTAC” it is 0.971 RPM ratio (pull-down/input). Consider “GATGATTGTTCTCCCAGCTGATGAATTTACAACATCGAGTAAACAAATTTTCCTAATCTTTCTGTTCAAGCGCCATCTAC”, for which the binding signal was 1.67 RPM ratio (pull-down/input).

On to “GATGATTGTTCTCCCAGCTGATGAATTTGTCTTCTCGAGTAAACAAATTTTCCTAATCTTTCTGTTCAAGCGCCATCTAC”, for which the binding signal was 1.16 RPM ratio (pull-down/input). As for “GATGATTGTTCTCCCAGCTGATGAATTGTACCACTCGAGTAAACAAATTTTCCTAATCTTTCTGTTCAAGCGCCATCTAC”, the binding signal was 0.996 RPM ratio (pull-down/input). The figure for “GATGATTGTTCTCCCAGCTGATGAATTCAGTCTATCGAGTAAACAAATTTTCCTAATCTTTCTGTTCAAGCGCCATCTAC” is 0.905 RPM ratio (pull-down/input); for “GATGATTGTTCTCCCAGCTGATGAATTATTACGTTCGAGTAAACAAATTTTCCTAATCTTTCTGTTCAAGCGCCATCTAC” it is 1.21 RPM ratio (pull-down/input). For the sequence “GATGATTGTTCTCCCAGCTGATGAATTGAGCAGATCGAGTAAACAAATTTTCCTAATCTTTCTGTTCAAGCGCCATCTAC”, the binding signal is 0.835 RPM ratio (pull-down/input).

In the case of “GATGATTGTTCTCCCAGCTGATGAATTTGATGCGTCGAGTAAACAAATTTTCCTAATCTTTCTGTTCAAGCGCCATCTAC”, the binding signal is 1.13 RPM ratio (pull-down/input). Regarding “GATGATTGTTCTCCCAGCTGATGAATTATTTGTTTCGAGTAAACAAATTTTCCTAATCTTTCTGTTCAAGCGCCATCTAC”, the binding signal was 2.21 RPM ratio (pull-down/input). Consider “GATGATTGTTCTCCCAGCTGATGAATTTATTTATTCGAGTAAACAAATTTTCCTAATCTTTCTGTTCAAGCGCCATCTAC”, for which the binding signal was 2.17 RPM ratio (pull-down/input). Take “GATGATTGTTCTCCCAGCTGATGAATTGCAATTCTCGAGTAAACAAATTTTCCTAATCTTTCTGTTCAAGCGCCATCTAC”: the binding signal is 1.38 RPM ratio (pull-down/input). “GATGATTGTTCTCCCAGCTGATGAATTCTTGGTTTCGAGTAAACAAATTTTCCTAATCTTTCTGTTCAAGCGCCATCTAC”: the binding signal is 0.962 RPM ratio (pull-down/input). With “GATGATTGTTCTCCCAGCTGATGAATTTTTTTGGTCGAGTAAACAAATTTTCCTAATCTTTCTGTTCAAGCGCCATCTAC”, the binding signal was 0.952 RPM ratio (pull-down/input). For the sequence “GATGATTGTTCTCCCAGCTGATGAATTATTATTCTCGAGTAAACAAATTTTCCTAATCTTTCTGTTCAAGCGCCATCTAC”, the binding signal was 1.45 RPM ratio (pull-down/input). The figure for “GATGATTGTTCTCCCAGCTGATGAATTGTCTTCTTCGAGTAAACAAATTTTCCTAATCTTTCTGTTCAAGCGCCATCTAC” is 1.05 RPM ratio (pull-down/input); for “GATGATTGTTCTCCCAGCTGATGAATTCTCAACCTCGAGTAAACAAATTTTCCTAATCTTTCTGTTCAAGCGCCATCTAC” it is 0.795 RPM ratio (pull-down/input); for “GATGATTGTTCTCCCAGCTGATGAATTGCCAATTTCGAGTAAACAAATTTTCCTAATCTTTCTGTTCAAGCGCCATCTAC” it is 1.04 RPM ratio (pull-down/input).
